Laboratory results published in PubChem BioAssay (Tox21).
Where “and” joins values, the source holds several entries; their conditions need not be identical. Equal entries are not always repeated. Inconclusive results are not listed. Some compounds were tested as several samples or in several runs, with calls that do not always agree. Calls of active or inactive are those of the source. Unless noted, the call rests on the fitted dose curve; in most records, active means well fitted curve in the direction sought with a large enough effect in the repeat runs; inconclusive means weak or mixed curves; inactive means no such curve, though single readings can be large; an effect the other way counts as inactive or inconclusive.

Assays:
[1] = Human pregnane X receptor (PXR) small molecule agonists, qHTS cell viability counter screen (AID 1346977); conditions: PXR-Luc HepG2 viability, CellTiter-Fluor, 24 h; series mostly up to 92.4 µM; further: nearly all actives have a fitted effect of over 50% in size; further: potency means the concentration at half of the fitted maximal effect
Outline: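 PXR-Luc HepG2 cells (2,000/well, 5% charcoal-stripped FBS) preincubated 5 hr, then exposed to compounds 24 hr at 37 C. Viability read in the same wells by CellTiter-Fluor fluorescence, reagent added at 23 hr, 1 hr incubation.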

[2] = Caspase-3/7 induction in HepG2 cells by small molecules, qHTS assay (AID 1346978); conditions: HepG2 caspase-3/7 activation, Caspase-Glo luminescence, 17 h; series mostly up to 92.4 µM; further: nearly all actives have a fitted effect of over 15% in size
Outline: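 Wild-type HepG2 cells (2,000/well) were settled 5 h at 37 C, 5% CO2, then exposed to compounds in DMSO for 17 h. Caspase-3/7 activity was read by luminescence 30 min after adding Caspase-Glo 3/7 reagent at room temperature.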

[3] = Caspase-3/7 induction in CHO-K1 cells by small molecules, qHTS assay (AID 1346980); conditions: CHO-K1 caspase-3/7 induction, Caspase-Glo luminescence, 17 h; series mostly up to 92.4 µM; further: nearly all actives have a fitted effect of over 15% in size; further: potency means the concentration at half of the fitted maximal effect
Outline: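 Wild-type cells were seeded at 1,500 per well and settled 5 hr at 37 C, 5% CO2, then exposed to DMSO-dissolved compounds for 17 hr. Caspase-Glo 3/7 reagent was added, and luminescence was read after 30min at room temperature.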

[4] = target: Nuclear receptor subfamily 1 group I member 2 (Homo sapiens) (UniProt O75469); test: Human pregnane X receptor (PXR) small molecule agonists, qHTS assay (AID 1346982); conditions: PXR-Luc HepG2, CYP3A4 luciferase reporter, 24 h; series mostly up to 92.4 µM; further: nearly all actives have a fitted effect of over 35% in size; further: potency means the concentration at half of the fitted maximal effect
Chain of Nuclear receptor subfamily 1 group I member 2 (Homo sapiens) (O75469 whole entry, looked up): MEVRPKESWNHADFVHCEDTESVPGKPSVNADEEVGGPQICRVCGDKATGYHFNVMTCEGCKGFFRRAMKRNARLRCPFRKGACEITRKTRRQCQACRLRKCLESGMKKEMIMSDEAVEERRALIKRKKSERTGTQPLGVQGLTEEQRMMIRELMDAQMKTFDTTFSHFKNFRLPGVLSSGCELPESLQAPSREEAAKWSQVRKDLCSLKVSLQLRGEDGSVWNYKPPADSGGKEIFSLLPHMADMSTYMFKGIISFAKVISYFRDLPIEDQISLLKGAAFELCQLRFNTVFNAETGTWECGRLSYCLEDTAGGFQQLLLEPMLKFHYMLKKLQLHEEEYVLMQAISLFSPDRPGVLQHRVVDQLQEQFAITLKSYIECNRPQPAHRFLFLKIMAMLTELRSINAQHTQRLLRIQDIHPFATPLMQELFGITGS
Outline: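 HepG2 PXR-Luc reporter line, 5% charcoal-stripped FBS; 5 hr pre-incubation, compound (DMSO) 24 hr at 37 C/5% CO2; ONE-Glo 30 min RT; luminescence read-out.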

[5] = target: Nuclear receptor subfamily 1 group I member 2 (Rattus norvegicus) (UniProt Q9R1A7); test: Rat pregnane X receptor (rPXR) activation by small molecules, qHTS assay (AID 1346983); conditions: rPXR luciferase reporter cells, One-Glo luminescence, 24 h; stronger effect = higher value; further: nearly all actives have a fitted effect of over 20% in size
Chain of Nuclear receptor subfamily 1 group I member 2 (Rattus norvegicus) (Q9R1A7 whole entry, looked up): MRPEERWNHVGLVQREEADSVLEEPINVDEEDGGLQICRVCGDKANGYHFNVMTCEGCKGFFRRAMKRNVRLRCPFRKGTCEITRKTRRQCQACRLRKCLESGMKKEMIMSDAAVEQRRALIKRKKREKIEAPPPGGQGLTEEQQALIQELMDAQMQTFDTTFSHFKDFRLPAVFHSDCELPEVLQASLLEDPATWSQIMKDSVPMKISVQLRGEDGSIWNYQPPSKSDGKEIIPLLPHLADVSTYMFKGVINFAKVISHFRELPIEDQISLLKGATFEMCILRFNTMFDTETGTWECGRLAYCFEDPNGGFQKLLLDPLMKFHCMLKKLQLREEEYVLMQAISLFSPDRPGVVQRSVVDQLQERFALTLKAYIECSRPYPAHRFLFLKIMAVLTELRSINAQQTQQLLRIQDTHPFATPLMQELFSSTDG
Outline: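 Cell-based rPXR luciferase reporter assay, 2,000 cells per well, rested 5hr at 37 C before compound addition in DMSO, then 24 hr at 37 C. One-Glo reagent was added and luminescence read after 30 min at room temperature.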

[6] = target: Nuclear receptor subfamily 1 group I member 2 (Homo sapiens) (UniProt O75469); test: CYP3A4 induction through human pregnane X receptor (PXR) by small molecules, qHTS assay (AID 1346984); conditions: DPX-2 HepG2 PXR, CYP3A4-luciferin luminescence, 24 h; series mostly up to 46.1 µM; further: nearly all actives have a fitted effect of over 40% in size
Outline: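 HepG2-derived DPX-2 line carrying PXR plus a CYP3A4-promoter luciferase reporter; cells plated 5 hr, compound-exposed 24 hr at 37C. CYP3A4 activity probed with 3uM (final) Luciferin-IPA for 3hr, then luciferase read after One-Glo.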

[7] = target: Nuclear receptor subfamily 1 group I member 2 (Homo sapiens) (UniProt O75469); test: Human pregnane X receptor (PXR) activation by small molecules, qHTS assay (AID 1346985); conditions: DPX-2 HepG2 CYP3A4-luciferase, 24 h; series mostly up to 38.3 µM; further: nearly all actives have a fitted effect of over 40% in size; further: potency means the concentration at half of the fitted maximal effect
Outline: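 DPX-2 cells (HepG2 co-transfected with a PXR response element and a CYP3A4-promoter luciferase construct) were seeded at 2,000 per well, rested 5 hr at 37C, then exposed to DMSO-dissolved compounds for 24 hr. Activation was read as luciferase luminescence.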

[8] = target: Acetylcholinesterase (Homo sapiens) (UniProt P22303); test: Acetylcholinesterase (AChE) small molecule antagonists: colormetric cell-based qHTS assay (AID 1347395; calls by dose curve; further: nearly all actives have a fitted effect of over 30% in size; further: potency means the concentration at half of the fitted maximal effect); conditions: SH-SY5Y cells AChE activity, colorimetric (Ellman); series mostly up to 115 µM
Chain of Acetylcholinesterase (Homo sapiens) (P22303 whole entry, looked up): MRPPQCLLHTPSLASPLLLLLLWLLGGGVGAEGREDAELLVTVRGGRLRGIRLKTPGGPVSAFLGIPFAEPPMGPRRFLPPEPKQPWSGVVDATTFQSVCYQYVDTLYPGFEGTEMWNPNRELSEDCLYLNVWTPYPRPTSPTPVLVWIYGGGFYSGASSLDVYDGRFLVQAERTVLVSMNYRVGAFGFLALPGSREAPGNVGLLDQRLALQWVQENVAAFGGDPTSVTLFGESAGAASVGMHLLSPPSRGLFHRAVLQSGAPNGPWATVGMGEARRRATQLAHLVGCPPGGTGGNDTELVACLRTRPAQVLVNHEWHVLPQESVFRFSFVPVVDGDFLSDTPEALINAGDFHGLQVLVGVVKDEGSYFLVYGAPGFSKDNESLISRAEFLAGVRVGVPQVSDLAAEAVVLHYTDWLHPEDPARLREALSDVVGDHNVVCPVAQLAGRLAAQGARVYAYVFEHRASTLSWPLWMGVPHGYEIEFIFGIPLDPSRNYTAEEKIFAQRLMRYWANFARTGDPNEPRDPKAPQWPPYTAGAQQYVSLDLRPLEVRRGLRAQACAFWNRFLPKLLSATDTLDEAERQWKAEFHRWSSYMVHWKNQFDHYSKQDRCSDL
Outline: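 SH-SY5Y cells attached overnight, exposed to compound 30 min at 37 C, then given DTNB/acetylthiocholine; after 90 min at 37 C, colorimetric thiocholine read gives cellular AChE activity.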

[9] = Caspase-3/7 induction in CHO-K1 cells by small molecules, qHTS cell viability counter screen (AID 1346979); conditions: CellTiter-Fluor fluorescence, 17 h; series mostly up to 92.4 µM; further: nearly all actives have a fitted effect of over 35% in size; further: potency means the concentration at half of the fitted maximal effect
Outline: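 Wild-type CHO-K1 cells (1,500/well) treated with compound after 5 h plating; after 16 h at 37C, viability read as CellTiter-Fluor fluorescence following 1 h reagent incubation, in the same wells as the caspase read.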

[10] = Caspase-3/7 induction in HepG2 cells by small molecules, qHTS cell viability counter screen (AID 1346981); conditions: CellTiter-Fluor fluorescence, 17 h; series mostly up to 92.4 µM; further: nearly all actives have a fitted effect of over 30% in size; further: potency means the concentration at half of the fitted maximal effect
Outline: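 Fluorescence read-out of live-cell protease activity (CellTiter-Fluor) after 1 hr with reagent. This was measured in the same wells as the caspase-3/7 luminescence, on HepG2 cells exposed to DMSO-dissolved compounds for 16 hr at 37 C.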
On the % scale 0 is the no-effect control and ±100 the full control effect.

COc1ccc(C(=O)c2c(C)n(CCN3CCOCC3)c3ccccc23)cc1
active: Potency [4] 9.44 µM | Potency [7] 14.1 µM
inactive: Potency [1] | Potency [2] | Potency [3] | max activation [5] 9.34% | outcome [6] | Potency [8]

O=C=NC1CCCCC1
active: Potency [4] 9.71 µM
inactive: Potency [1] | Potency [9] | Potency [3] | Potency [10] | Potency [8]

C[C@H](N)[C@H](O)c1ccc(O)c(O)c1
inactive: Potency [2] | Potency [9] | Potency [3] | Potency [10] | Potency [4] | max activation [5] -1.11% | outcome [6] | Potency [7] | Potency [8]

O=C(CCl)CCl
inactive: Potency [2] | Potency [3] | Potency [10] | Potency [8]
active: Potency [9] 50.3 µM and 30.6 µM | Potency [4] 56.5 µM and 61.1 µM

Nc1ccccc1C(=O)OCC(O)CO (stereo not drawn)
inactive: Potency [1] | Potency [9] | Potency [3] | Potency [10] | Potency [4] | Potency [8]

CCCCCCCCCCCCN(C)C
inactive: Potency [2] | Potency [9] | Potency [3] | Potency [10] | Potency [4] | Potency [8]

COP(=O)(OC)OC(Br)C(Cl)(Cl)Br (stereo not drawn)
inactive: Potency [2] | Potency [3] | Potency [10]
active: Potency [9] 61.2 µM | Potency [4] 61.2 µM

C[N+](C)(C)CCOC(=O)C(O)(c1ccccc1)c1ccccc1
inactive: Potency [1] | Potency [9] | Potency [3] | Potency [10] | Potency [4] | max activation [5] -2.47% | outcome [6] | Potency [7] | Potency [8]

C[C@H]1[C@@H]2Cc3ccc(O)cc3[C@@]1(C)CCN2C
inactive: Potency [2] | Potency [9] | Potency [3] | Potency [10] | Potency [4]
active: Potency [8] 15.2 µM

Cc1nc(N(C)C)nc(OC(=O)N(C)C)c1C
active: Potency [8] 11.2 µM
inactive: Potency [1] | Potency [9] | Potency [3] | Potency [10] | Potency [4]

O=C(Cc1ccccc1)OCCc1ccccc1
inactive: Potency [1] | Potency [3] | Potency [10] | Potency [4] | Potency [8]

CCC1CCC(=O)O1 (stereo not drawn)
inactive: Potency [1] | Potency [9] | Potency [3] | Potency [10] | Potency [4] | Potency [8]

CCOC(=O)C1OC1(C)c1ccccc1 (stereo not drawn)
inactive: Potency [1] | Potency [9] | Potency [3] | Potency [10] | Potency [4] | Potency [8]

CCC[N+](CCC)(CCC)CCC
inactive: Potency [2] | Potency [9] | Potency [3] | Potency [10] | Potency [4]

O=S(=O)(Cl)Cl
inactive: Potency [1] | Potency [9] | Potency [3] | Potency [10] | Potency [4] | Potency [8]

CC1(C)[C@H](C(=O)O[C@H](C#N)c2cccc(Oc3ccccc3)c2)[C@@H]1C=C(Br)Br
inactive: Potency [2] | Potency [9] | Potency [3] | Potency [10]

CC(C)(C)CC(C)(C)c1ccc(O)cc1
19.3 µM (active) and inactive: Potency [4]
active: Potency [1] 54.5 µM | Potency [9] 50 µM | Potency [3] 51.4 µM | Potency [10] 61.1 µM
39.9 µM (active) and inactive: Potency [8]

CCSCc1ccccc1OC(=O)NC
active: Potency [8] 10 µM
inactive: Potency [2] | Potency [9] | Potency [3] | Potency [10] | Potency [4]

CN(C1CCCCC1)C1CCCCC1
inactive: Potency [2] | Potency [9] | Potency [3] | Potency [10] | Potency [4] | Potency [8]

O=C(Cl)OCCOCCOC(=O)Cl
inactive: Potency [1] | Potency [3] | Potency [10] | Potency [4] | Potency [8]

CCCCC#N
inactive: Potency [1] | Potency [3] | Potency [10] | Potency [4] | Potency [8]

CN(C)N
inactive: Potency [1] | Potency [9] | Potency [3] | Potency [10] | Potency [4] | Potency [8]

CC(Oc1cc(Cl)c(Cl)cc1Cl)C(=O)O (stereo not drawn)
inactive: Potency [1] | Potency [9] | Potency [3] | Potency [10] | Potency [8]

C#C[C@]1(O)CC[C@H]2[C@@H]3CCC4=CC(=O)CCC4=C3C=C[C@@]21CC
inactive: Potency [1] | Potency [3] | Potency [10] | max activation [5] -15.2% | Potency [8]

O=C(O)CCCOc1ccc(Cl)cc1Cl
inactive: Potency [1] | Potency [9] | Potency [3] | Potency [10]

C=CC(=O)OCC
inactive: Potency [2] | Potency [9] | Potency [3] | Potency [10] | Potency [4] | Potency [8]

Nc1cc(Cl)cc(C(=O)O)c1Cl
inactive: Potency [1] | Potency [9] | Potency [3] | Potency [10] | Potency [4] | Potency [8]

CCC(C)(C)c1ccc(O)c(C(C)(C)CC)c1
active: Potency [1] 30.6 µM | Potency [9] 48 µM and 27.3 µM
inactive and 17.2 µM (active): Potency [3]
inactive: Potency [10] | Potency [8]
27 µM (active) and inactive: Potency [4]

C=CCSSCC=C
inactive: Potency [2] | Potency [9] | Potency [3] | Potency [10] | Potency [4] | Potency [8]

O=C(O)c1cc(I)cc(I)c1I
inactive: Potency [1] | Potency [9] | Potency [3] | Potency [10] | Potency [4] | Potency [8]

FC(F)OC(F)(F)C(F)Cl (stereo not drawn)
inactive: Potency [2] | Potency [9] | Potency [3] | Potency [10] | Potency [4] | max activation [5] -2.15% | outcome [6] | Potency [7] | Potency [8]

COc1ccc2c(c1OC)C(=O)O[C@H]2[C@@H]1c2cc3c(cc2CCN1C)OCO3
active: Potency [9] 11.9 µM | Potency [10] 11.9 µM
inactive: Potency [2] | Potency [3]

CC(C)CCON=O
inactive: Potency [1] | Potency [3] | Potency [10] | Potency [4] | max activation [5] -3.41% | outcome [6] | Potency [7] | Potency [8]

Cc1ccc2c(C)cccc2c1
inactive: Potency [1] | Potency [9] | Potency [3] | Potency [10] | Potency [4] | Potency [8]

CCCC1CCCCN1 (stereo not drawn)
inactive: Potency [2] | Potency [9] | Potency [3] | Potency [10] | Potency [4] | max activation [5] -2.95% | outcome [6] | Potency [7] | Potency [8]
